Rows were chosen to be rich in hits. Some 2.7% of all compounds tested hit in one or more screens of this group.
pPAFAH FP inh – inhibitors of human plasma PAF acetylhydrolase (pPAFAH). AID 463082. inhibition, % at 3.39 µM. recombinant pPAFAH, FP-rhodamine probe fluorescence polarization. 1.5% of 330,000 active. Q13093;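 active = inhibition above the mean inhibition across the screen plus 3 SD, cut at about 25% in these data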;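 note: inhibitors block binding of the rhodamine activity-based probe so polarization drops; 0% = enzyme with DMSO and 100% = wells lacking pPAFAH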
PAFAH1B3 inh – PAFAH1B3 (human) inhibition. AID 492972. 0.28% of 340,000 active. recombinant PAFAH1B3, FP-rhodamine probe, fluorescence polarization. Q15102. inhibition, % at 3.39 µM;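 active = inhibition above the screen-wide average of all tested compounds plus 3 SD, cut at about 25% in these data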;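 note: 0% = enzyme with DMSO only and 100% = wells lacking PAFAH1B3 protein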
Target sequence (Q15102 whole entry, looked up): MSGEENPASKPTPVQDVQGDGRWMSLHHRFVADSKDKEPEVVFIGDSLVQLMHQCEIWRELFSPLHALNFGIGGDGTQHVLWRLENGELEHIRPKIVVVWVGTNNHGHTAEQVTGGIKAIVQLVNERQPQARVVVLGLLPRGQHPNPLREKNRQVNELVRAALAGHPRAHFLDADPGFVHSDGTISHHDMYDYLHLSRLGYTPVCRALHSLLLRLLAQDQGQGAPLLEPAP
TCR-CD3 inh – blocks the human TCR-CD3 interaction; TAMRA-labeled TCR probe fluorescence, biochemical; inhibition, % at 9.4 µM; 0.37% of 360,000 active; in the data active = inhibition above about 19%;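 note: recombinant mutant TCR 2C K166C tagged with TAMRA read by polarization; 0% = receptor in buffer alone and 100% = receptor with positive control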
PAFAH1B2 inh – PAFAH1B2 (human) inhibition. P68402. recombinant PAFAH1B2, FP-rhodamine activity probe, fluorescence polarization. inhibition, % at 3.39 µM. 1.2% of 340,000 active. AID 492953;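 active = inhibition above the mean of all tested compounds plus 3 SD, cut at about 24% in these data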;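 note: 0% = enzyme with DMSO and 100% = wells lacking PAFAH1B2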
Target sequence (P68402 whole entry, looked up): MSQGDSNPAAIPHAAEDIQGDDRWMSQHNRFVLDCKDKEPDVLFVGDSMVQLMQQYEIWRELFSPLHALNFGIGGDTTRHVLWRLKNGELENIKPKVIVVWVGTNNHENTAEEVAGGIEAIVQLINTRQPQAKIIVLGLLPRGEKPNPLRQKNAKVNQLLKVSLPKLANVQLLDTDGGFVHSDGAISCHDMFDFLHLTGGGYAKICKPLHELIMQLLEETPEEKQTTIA
PAFAH2 inh – inhibitors of human PAFAH2; Q99487; recombinant PAFAH2, FP-rhodamine activity probe, fluorescence polarization; inhibition, % at 3.39 µM; 0.99% of 340,000 active;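 active = inhibition above the mean over all tested compounds plus 3 SD, cut at about 30% in these data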;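 note: inhibitors block probe labeling of enzyme so polarization drops; 0% = enzyme with DMSO and 100% = wells lacking PAFAH2 protein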
pPAFAH confirm – confirmation of human plasma PAF acetylhydrolase (pPAFAH) inhibitors; recombinant pPAFAH, FP-Rh probe fluorescence polarization; 72% of 2,300 active; shares compounds with pPAFAH FP inh; inhibition, % at 3.39 µM;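 active = mean inhibition of the triplicate above the hit cutoff set for the earlier primary screen, cut at about 25% in these data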;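 note: 0% = enzyme with DMSO and 100% = wells lacking pPAFAH enzyme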
* hit, by the source's call; . = not tested or not shown.

SMILES | pPAFAH FP inh | PAFAH1B3 inh | TCR-CD3 inh | PAFAH1B2 inh | PAFAH2 inh | pPAFAH confirm
Cc1ccc(N(CC(=O)Nc2ccc(-c3nc4ccc(C)cc4s3)cc2)S(C)(=O)=O)cc1 | -6.8 | -20.8 | -1.2 | -19.4 | -27.7 | .
CCOc1ccccc1C(=O)NCC(=O)OCc1csc(CC(=O)Nc2ccc(C)cc2)n1 | 36.7* | 2.1 | 10.0 | 0.1 | 29.0 | 18.4
Nc1ccn([C@@H]2O[C@H](C(=O)N[C@H](Cc3ccccc3)C(=O)NCC(=O)N3CCOCC3)[C@@H](O)[C@H]2O)c(=O)n1 | . | . | -0.4 | . | . | .
COc1ccccc1OCC(=O)NC1CCSc2ccccc21 (stereo unspecified) | 4.2 | -2.2 | 0.4 | 0.2 | -0.2 | .
CC(C)=CCC/C(C)=C/CNC(=O)C[C@H]1C[C@H](C(=O)N(C(C)C)C(C)C)[C@@]2(C)c3[nH]c4cc(CCC(=O)N(C)C)ccc4c3CCN2C1=O | 67.9* | 3.9 | 11.5 | 3.5 | -1.7 | 58.7*
CCCCC(=O)c1ccc(O)cc1 | 18.6 | 6.1 | 10.8 | 3.0 | -0.7 | .
Cc1occc1C(=O)N/N=C/C1=C(N2CCOCC2)C(=C\c2ccc(Cl)cc2)/CC1 | 8.4 | 2.6 | 4.8 | -1.5 | -4.9 | .
C[C@H]1[C@@H]2C[C@@]3(O[C@H](c4ccc(C(F)(F)F)cc4)N=C3C[C@@H]1c1ccccc1)N(Cc1ccncc1)C2=O | . | . | -3.3 | . | . | .
O=C(NCC1CCN(C(=O)C(=O)c2cccs2)CC1)c1ccncc1 | . | . | 4.7 | . | . | .
CCOc1cc(/C=C(\C#N)c2[nH]nc(N)c2C#N)ccc1O | 37.0* | 11.9 | 7.9 | 7.0 | 3.0 | 15.8
CCOc1cc(CNc2ccc(O)cc2)ccc1OCc1ccc(Cl)cc1Cl | 36.0* | 16.2 | . | 11.2 | 11.0 | 21.5
O=C1N[C@@H](Cc2c[nH]c3ccccc23)COC(=O)[C@H](Cc2ccc(F)cc2)C/C=C\C[C@@H]1CC(=O)N(CCO)Cc1ccccc1 | 7.5 | 7.1 | -0.9 | 7.3 | 1.2 | .
COc1ccc(N(Cc2cc3cccc(C)c3[nH]c2=O)S(=O)(=O)c2ccc(OC)cc2)cc1 | 65.8* | 7.5 | -1.8 | 4.6 | 5.4 | 2.4
CCCCCC(=O)Nc1nc(C)c(-c2csc(Nc3cc(OC)ccc3OC)n2)s1 | 39.6* | 14.8 | 1.5 | 8.8 | 7.7 | 28.7*
CCC(=O)Nc1c(S(=O)(=O)c2ccccc2)c2nc3ccccc3nc2n1C(C)c1ccccc1 (stereo unspecified) | 8.8 | -0.6 | -7.8 | 1.4 | 16.2 | .
O=C(C1=C(O)C(=O)N(c2nc3ccc(Cl)cc3s2)C1c1ccco1)c1ccco1 (stereo unspecified) | 48.9* | 12.1 | 17.9 | 7.3 | 28.0 | 38.4*
CCc1nnc(SCC(=O)Nc2ccc(NC(C)=O)cc2)n1-n1cccc1 | -2.4 | -1.8 | -5.9 | -7.7 | -5.9 | .
COc1cc(C(c2c(C)[nH][nH]c2=O)c2c(C)[nH][nH]c2=O)ccc1OC(=O)c1cccc([N+](=O)[O-])c1 | 5.1 | 2.9 | 4.2 | 3.7 | 8.9 | .
CC1(C)CC(=O)C2=C(C1)c1c(ccc3ccccc13)NC2c1cc([N+](=O)[O-])cc([N+](=O)[O-])c1O (stereo unspecified) | 40.7* | 19.8 | -7.2 | 28.8* | 34.8* | 79.3*
CN(C(=O)C1CCCC1)C1CCS(=O)(=O)C1 (stereo unspecified) | 3.0 | -2.8 | -3.6 | 3.9 | 2.3 | .
COCCNC(=O)C1(C)CCCN(Cc2sc(C)nc2C)C1 (stereo unspecified) | . | . | 1.1 | . | . | .
CSc1ccc(C(=O)NCC(c2ccco2)N(C)C)cc1[N+](=O)[O-] (stereo unspecified) | 2.1 | -4.6 | -2.3 | 4.8 | -1.9 | .
O=C(c1ccccc1)c1nn(-c2ccccc2)c2nnc(Cc3ccccc3)c(=O)n12 | 41.0* | 2.9 | -2.8 | -1.3 | 27.0 | 30.2*
Cc1cc2nc3c(=O)n(CCc4ccccc4)c(=O)[nH]c3nc2cc1N | 55.9* | 12.2 | 2.8 | 8.8 | 26.1 | 20.1
CN1C(C(=O)NCc2ccco2)=CC(c2ccc(F)cc2)=NS1(=O)=O | 66.8* | -7.2 | 2.1 | -6.8 | 2.9 | 9.8
SMILES | pPAFAH FP inh | PAFAH1B3 inh | TCR-CD3 inh | PAFAH1B2 inh | PAFAH2 inh | pPAFAH confirm
CCCCCCCCCCCCCCCC[n+]1ccc(/C=N/O)cc1 | 50.3* | 61.0* | 3.3 | 32.7* | 27.1 | 39.7*
CC(=O)N1CCC(=NNC(=O)c2cc3ccccc3cc2O)CC1 | 43.6* | 14.4 | 16.6 | 6.0 | 11.8 | 6.3
COc1ccc(-c2[nH]ncc2N=Nc2ccccc2)cc1 | 49.5* | 3.2 | 2.2 | 4.8 | 2.1 | 0.7
COc1ccc2[nH]c(=O)c(CN(Cc3nnnn3Cc3ccco3)C3CCCCC3)cc2c1 | 9.0 | 2.7 | 0.8 | -0.3 | 4.0 | .
Oc1c(Br)cc(Br)c(/C=N/n2c(-c3ccccc3)n[nH]c2=S)c1Br | 41.6* | 0.9 | -0.4 | 9.4 | 31.0* | 53.4*
CC(C)(C)C(=O)Nc1scc(-c2ccc(-c3ccccc3)cc2)c1C(=O)O | 42.6* | 0.9 | -4.8 | 7.8 | 0.1 | 24.8*
CCCC(C)NC(=O)c1c2c(nc3ccccc13)CCC2 (stereo unspecified) | 4.4 | 8.4 | 3.0 | -0.1 | 3.1 | .
O=C1N/C(=N\S(=O)(=O)c2ccccc2)S/C1=C\c1cc([N+](=O)[O-])ccc1O | 40.8* | 42.9* | -6.2 | 38.4* | 30.6* | 48.8*
CC12CCC(=O)N1C(C(=O)Nc1nc3ccc(Cl)cc3s1)CS2 (stereo unspecified) | 1.5 | 2.5 | -6.4 | 5.0 | 2.9 | .
CC(=O)Nc1ccc(S(=O)(=O)N2CCN(Cc3cccs3)CC2)cc1 | 3.8 | 4.4 | 4.9 | 6.3 | 4.2 | .
Fc1ccc(CNCc2ccco2)cc1 | 0.9 | 11.2 | -7.7 | -1.8 | -0.8 | .
CCOc1ccc(-n2c(C)cc(/C=N/Nc3nc(C)cc(=O)[nH]3)c2C)cc1 | 42.7* | 1.9 | -5.9 | -2.1 | 5.3 | 84.9*
CCCC(=O)Nc1ncnc2c1ncn2[C@@H]1O[C@@H]2COP(=O)(O)O[C@H]2[C@H]1OC(=O)CCC | 3.2 | 5.3 | 6.9 | 4.6 | 0.5 | .
Clc1ccc(OCCn2ccnc2)c(Cl)c1 | 0.7 | 0.9 | 5.0 | -7.2 | 10.5 | .
Cc1nc(N)sc1N=Nc1ccccc1C(F)(F)F | 41.8* | 11.9 | -1.9 | 3.4 | -1.9 | 30.2*
CC(C)c1[nH]nc2c1C(c1cccc(C(F)(F)F)c1)N(Cc1ccccc1)C2=O (stereo unspecified) | . | . | -11.9 | . | . | .
Cc1ccc(Nc2ccc(N)cc2S(=O)(=O)O)cc1 | 49.9* | 6.8 | -0.2 | 8.2 | 11.4 | 4.9
CC(=O)Oc1ccc2c(c1)Oc1cc(OC(C)=O)ccc1C21OC(=O)c2ccccc21 | 99.3* | 129.0* | . | 110.3* | 123.8* | 89.6*
CCCC1=NN2C(=N)/C(=C\c3ccc(SCc4ccco4)o3)C(=O)N=C2S1 | 59.6* | -100.5 | . | -17.2 | -20.9 | 60.6*
O=C1CC(=O)Nc2cc(S(=O)(=O)NCc3cccs3)ccc2N1 | 65.2* | 0.2 | -5.4 | 0.9 | 0.7 | 1.7
O=C(O)c1cc(O)c2c(c1)C(=O)c1cc(O)cc(O)c1C2=O | 35.5* | 17.1 | -3.1 | 16.3 | 13.4 | 24.2
COc1cccc(N=Nc2ccc3cccnc3c2O)c1 | 57.9* | 18.2 | 6.4 | 5.4 | -1.7 | 33.3*
COc1ccc2c(c1)[C@@]1(OCCC=C[C@H]1C)C(=O)N2CC1CC1 | . | . | 4.6 | . | . | .
COc1cc(/C=N/NC(=O)c2ccc(CN3C(=O)c4cccc5cccc3c45)cc2)cc(OC)c1O | 38.4* | 19.3 | 0.5 | 8.7 | -14.4 | 20.3

Compound activity deposited in PubChem BioAssay by The Scripps Research Institute Molecular Screening Center.
